PfHsp90 yeast 2: growth inhibition of yeast expressing Plasmodium Hsp90; S. cerevisiae expressing PfHsp90, BacTiter-Glo ATP, 48 h; yeast lacking PDR1 and PDR3 efflux regulators; inhibition, % at 9.4 µM; 310,000 tested, 0.32% active; AID 504621;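 active = every replicate shows inhibition above about 80%, whatever the replicate mean, limit read from the data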;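 also: 0% = DMSO neutral controls and 100% = 20 µM radicicol positive controls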
tim23-1 inh: inhibits growth of tim23-1 mutant yeast | inhibition, % at 20 µM | 330,000 tested, 1.3% active | AID 463212 | S. cerevisiae tim23-1 growth, BacTiter-Glo luminescence, 24 h;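 active = growth inhibition of the mutant yeast at or above 50%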;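 also: temperature-sensitive mutant grown at 25 °C; plate controls were DMSO-treated mutant yeast for no effect and medium wells lacking yeast for full effect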
NALP1 yeast inh: NALP1 inhibition. S. cerevisiae NALP1/ASC/caspase-1 growth, X-gal OD620, 72 h. inhibition, % at 10 µM. 280,000 tested, 0.61% active; in the data active = inhibition mostly above about 24%, no sharp cut-off; inactive = mostly below about 32%
tim10-1 inh: tim10-1 yeast growth inhibition. S. cerevisiae tim10-1 ts strain growth, BacTiter-Glo, 24 h. inhibition, % at 20 µM. 330,000 tested, 2.2% active;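 active = inhibition of at least 40%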;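 also: mutant grown at 25 °C; 0% = DMSO wells with yeast and 100% = wells holding no yeast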
TIM10 inh: growth inhibitors of TIM10 yeast strain; S. cerevisiae TIM10 strain growth, BacTiter-Glo luminescence, 24 h; inhibition, % at 10 µM; 330,000 tested, 1.4% active; AID 463195;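 active = inhibition of 40% or more at the single tested concentration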;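 also: wild-type TIM10 isogenic control strain grown at permissive 25 °C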
NLRP3 yeast inh: inhibitors of NALP3 inflammasome in yeast; Yeast reconstituted NLRP3/ASC/caspase-1, beta-gal luminescence, 24 h; inhibition, % at 10 µM; 330,000 tested, 0.39% active;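 active = inhibition of 50% or more; inactive = inhibition below 50%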;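 also: plate controls were induced DMSO wells for no effect and uninduced yeast grown without galactose for full effect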
TIM10 conf: confirmation of TIM10 yeast growth inhibitors. shares compounds with TIM10 inh. S. cerevisiae tim10 strain growth, BacTiter-Glo luminescence, 24 h. inhibition, % at 10 µM. 4,600 tested, 63% active. AID 463215;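 active = inhibition of yeast growth at or above a set limit in either of two replicates at 10 µM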;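 also: this counterscreen used the strain with wild-type TIM10; 0% = yeast with DMSO and 100% = medium wells lacking yeast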
Numbers without * were called inactive. An excerpt weighted towards active compounds, which were near 4.1% of everything screened.

Screening Cc1ccc(S(=O)(=O)N2CCN(C)CC2c2ccccc2)cc1 (stereo not given) returned tim23-1 inh 15.7, tim10-1 inh 20.0, TIM10 inh 13.2 and NLRP3 yeast inh 6.3.
CCOc1ccc(C(=O)CC(Sc2ccc(C)cc2)C(=O)O)cc1 (stereo not given) was read as PfHsp90 yeast 2 -4.7, tim23-1 inh 26.0, NALP1 yeast inh -6.7, tim10-1 inh 20.4, TIM10 inh 8.9 and NLRP3 yeast inh 11.2.
`CSc1nnc(C)c(/C=C/Nc2ccc(C)cc2)n1` gave tim23-1 inh 37.7, NALP1 yeast inh 5.8, tim10-1 inh 36.5, TIM10 inh 19.8 and NLRP3 yeast inh 14.1.
For CCOC(=O)C1=C(C)NC(C)=C(C(=O)OC)C1c1cccc(Cl)c1Cl (stereo not given) the results were PfHsp90 yeast 2 4.6, tim23-1 inh 48.8, NALP1 yeast inh 10.2, tim10-1 inh 35.4, TIM10 inh 17.3 and NLRP3 yeast inh 8.2.
For COc1ccc(OC)c(NC(=O)C2CCN(S(=O)(=O)c3ccc4c(c3)OCCO4)CC2)c1 the results were tim23-1 inh 17.2, tim10-1 inh 7.6, TIM10 inh 1.3 and NLRP3 yeast inh 14.0.
O=C1c2ccccc2C(=O)C1c1ccnc2ccccc12 was read as PfHsp90 yeast 2 8.9, tim23-1 inh 24.7, NALP1 yeast inh -41.8, tim10-1 inh 19.5, TIM10 inh 49.3*, NLRP3 yeast inh 6.7 and TIM10 conf 39.1*.
For C=CCn1c(SCc2ccc3nonc3c2)nnc1-c1cccs1 the results were PfHsp90 yeast 2 -0.8, tim23-1 inh 26.5, NALP1 yeast inh 9.1, tim10-1 inh 38.0, TIM10 inh 47.7*, NLRP3 yeast inh -14.9 and TIM10 conf 25.6*.
`CCC(Cc1ccccc1)n1c(=S)[nH]c2ccccc2c1=O` (stereo not given) gave PfHsp90 yeast 2 -37.3, tim23-1 inh 23.8, NALP1 yeast inh 5.8, tim10-1 inh 34.0, TIM10 inh 49.5*, NLRP3 yeast inh 17.5 and TIM10 conf 38.0*.
For O=C(NC(=S)Nc1ccc(O)cc1)c1cncc(Br)c1 the results were PfHsp90 yeast 2 -14.7, tim23-1 inh 14.7, tim10-1 inh 14.6, TIM10 inh 15.1 and NLRP3 yeast inh 18.6.
`Cc1ccc(OCc2cc(C(=O)NCc3ccc(OC(F)(F)F)cc3)no2)cn1` gave PfHsp90 yeast 2 6.1, tim23-1 inh 12.0, NALP1 yeast inh 9.6, tim10-1 inh 2.3, TIM10 inh -14.2 and NLRP3 yeast inh 6.7.
Screening CN1C(=O)[C@@H]2[C@@H]3C[C@@H]([C@H]4ON=C(c5ccc(Cl)cc5)[C@@H]34)[C@@H]2C1=O returned PfHsp90 yeast 2 -3.6, tim23-1 inh 16.1, NALP1 yeast inh 20.7, tim10-1 inh 0.8, TIM10 inh 10.0 and NLRP3 yeast inh 5.5.
Screening Cc1ccccc1NC(=S)NCCC(c1ccccc1)c1ccccc1 returned PfHsp90 yeast 2 22.8, tim23-1 inh 22.2, NALP1 yeast inh -3.3, tim10-1 inh 17.6, TIM10 inh 16.6 and NLRP3 yeast inh 25.6.
Screening COC(=O)C1=C(C)N(c2ccccc2)/C(=C/c2cccs2)C1=O returned PfHsp90 yeast 2 29.7, tim23-1 inh 34.8, NALP1 yeast inh 21.0, tim10-1 inh 31.6, TIM10 inh 51.2*, NLRP3 yeast inh -12.7 and TIM10 conf 34.7*.
`COc1cc(NC(=O)c2ccc(C)cc2C)ccc1NC(=O)c1cccs1` gave PfHsp90 yeast 2 -8.2, tim23-1 inh -0.9, NALP1 yeast inh 12.5, tim10-1 inh -12.2, TIM10 inh -9.4 and NLRP3 yeast inh 28.0.
For CC(C)(C)OC(=O)NCc1ccc(CNC(=O)c2nc[nH]c2C(=O)N2CCN(c3ccccc3)CC2)cc1 the results were PfHsp90 yeast 2 -10.8, tim23-1 inh -6.9, tim10-1 inh 4.5, TIM10 inh 3.1 and NLRP3 yeast inh 11.9.
For O=C(Nc1cccc(Cl)c1)c1cc(S(=O)(=O)NCCc2ccc(Cl)cc2)ccc1F the results were PfHsp90 yeast 2 -0.7, tim23-1 inh 25.7, NALP1 yeast inh 25.8, tim10-1 inh 29.7, TIM10 inh 41.0*, NLRP3 yeast inh 9.7 and TIM10 conf 51.5*.

Compound activity (PubChem BioAssay)
